From the supplement of paper PMC12669032
Values without a mark were called inactive.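 The calls were made as follows: active = AUC reduced over 20% with Padj below 0.05 in at least 2 of 3 replicates; inactive = otherwise.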

Columns and labels:
Roseburia intestinalis = assay: growth AUC relative to DMSO control (median of replicates) (fraction); higher = more growth (less inhibition), active = hit call of the paper; settings: 20 µM; 24 h
Outline: (§1)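 Gut bacterial monocultures were grown anaerobically at 37 °C in mGAM from a starting OD600 of 0.05 with 20 µM compound (1% DMSO), in round-bottom 96-well plates under pierced gas-permeable seals, and OD600 was read hourly for 24 h. With the minimum OD set to 0, area under the growth curve was normalised to the plate median of solvent-only wells, or to row and column medians on the industrial chemical plate. Each value is the median of three biological replicates grown on separate days.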

Streptococcus salivarius = assay: as above; settings: 20 µM; 24 h
Outline: as §1

Structure (SMILES) | growth AUC (Roseburia intestinalis) | growth AUC (Streptococcus salivarius)
FC(F)(F)/N=C1\SC(=Nc2ccccc2)N(c2ccccc2)\C1=N\C(F)(F)F | 0.922 | 0.946
CC[N+](CC)(CC(=O)Nc1c(C)cccc1C)Cc1ccccc1.O=C([O-])c1ccccc1 | 1.02 | 1.01
C[C@@]1(c2ccccc2)NC(=O)N(Nc2ccccc2)C1=O | 0.958 | 1.02
CN(C)C(=O)Nc1ccc(Oc2ccc(Cl)cc2)cc1 | 0.874 | 0.94
Cc1ccc(C)c(O)c1 | 0.996 | 1.09
O.O=C(Nc1ccc([N+](=O)[O-])cc1Cl)c1cc(Cl)ccc1O | 0.869 | 0.085 (active)
CCC/C(=N\OCC)C1=C(O)CC(C2CCCSC2)CC1=O (centres undefined) | 0.937 | 0.974
CCN(CC)C(=O)c1cccc(C)c1 | 0.967 | 0.96
CC1COc2ccccc2N1C(=O)C(Cl)Cl (centres undefined) | 0.92 | 0.944
Nc1nc2ccccc2[nH]1 | 0.901 | 0.953
CCCCCCCC/C=C\CCCCCCCCCCCC(=O)O | 0.973 | 0.898
COc1nc(NC(=O)NS(=O)(=O)c2ccccc2C(F)(F)F)nc(C(F)(F)F)n1 | 0.993 | 1.02
CCOC(=O)c1nc(C(Cl)(Cl)Cl)n(-c2ccc(Cl)cc2Cl)n1 | 0.949 | 0.992
N#Cc1c(N)nc(NC2CC2)nc1N | 0.999 | 1
CCS(=O)(=O)c1nnc(N(C)C(=O)NC)s1 | 1 | 0.99
CCC(C)c1cc([N+](=O)[O-])cc([N+](=O)[O-])c1OC(=O)OC(C)C (centres undefined) | 0.692 (active) | 0.901
c1ccc2c(c1)Cc1ccccc1-2 | 1 | 0.985
ClC=C(c1ccc(Cl)cc1)c1ccc(Cl)cc1 | 0.932 | 0.928
CC(C)c1ccccc1 | 0.991 | 0.968
CC(C)c1cc(Oc2ccccc2)cc(C(C)C)c1NC(=S)NC(C)(C)C | 0.926 | 0.992
COc1ccc(Cl)c(Cl)c1Cl | 0.999 | 1.06

Structure (SMILES) | growth AUC (Roseburia intestinalis) | growth AUC (Streptococcus salivarius)
COC(=O)Cc1cccc2ccccc12 | 1.04 | 1.01
COC(=O)C(Cl)Cc1ccc(Cl)cc1 (centres undefined) | 0.965 | 0.93
CCc1cc(C(=O)O)cc(CC)c1C1C(=O)N2CCOCCN2C1=O | 0.952 | 1
CCc1cccc(C)c1N(C(=O)C(=O)O)[C@@H](C)C(=O)O | 0.973 | 0.943
ClC(COCC(Cl)C(Cl)(Cl)Cl)C(Cl)(Cl)Cl (centres undefined) | 1.01 | 1.02
CC(C)N(C(=O)CS(=O)(=O)[O-])c1ccc(F)cc1.[Na+] | 1.03 | 0.973
CC(C)(C)C(=O)C(Oc1ccc(Cl)cc1)n1ccnc1 (centres undefined) | 0.9 | 0.963
COC(=O)c1ccc(C)cc1C1=NC(C)(C(C)C)C(=O)N1 (racemic) | 0.934 | 0.97
NC(=O)c1nn(-c2c(Cl)cc(C(F)(F)F)cc2Cl)c(N)c1S(=O)C(F)(F)F (centres undefined) | 0.992 | 0.977
CCc1cccc(C)c1NC(=O)C(=O)O | 0.953 | 0.994
CC(C)OC(=O)N[C@H](C(=O)N[C@H](C)c1nc2ccc(F)cc2s1)C(C)C | 0.975 | 0.959
Cc1nn(C)c(Oc2ccccc2)c1/C=N/OCc1ccc(C(=O)OC(C)(C)C)cc1 | 0.924 | 0.993
Br[C@@H]1CC[C@@H](Br)[C@@H](Br)CC[C@@H](Br)[C@@H](Br)CC[C@H]1Br | 1 | 0.521 (active)
COc1ccccc1C(=O)NS(=O)(=O)c1ccc(C(=O)NC2CC2)cc1 | 0.978 | 1.01
CNC(=O)Sc1ccc(OS(C)(=O)=O)cc1 | 0.992 | 0.937
COc1nc(OC)nc(C(=O)c2cccc(F)c2N(C)S(=O)(=O)C(F)F)n1 | 1.01 | 1.02
CCC(C)Nc1nc(N)nc(Cl)n1 (centres undefined) | 0.998 | 0.987
CCCCCCCCCC[N+](C)(C)Cc1ccccc1.[Cl-] | 0.885 | 0.926
COCC(=O)N(c1c(C)cccc1C)C(C)C(=O)O (centres undefined) | 1.01 | 1.01
CC1=C(c2ccccc2)C(=O)N(C(C)(C)c2cc(Cl)cc(Cl)c2)CO1 | 1.03 | 0.979
CC(C)NS(=O)(=O)NC(=O)c1cc(-n2c(=O)cc(C(F)(F)F)[nH]c2=O)c(F)cc1Cl | 1 | 1
